PubChem BioAssay (NCI)
About 83,000 compounds went through this panel and 20% of them were active in at least one assay; those are over-represented in the sample as a whole.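 The endpoint reported here, percent growth, reads 100 for growth as untreated, 0 for no net growth and -100 for all cells dead.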 Unmarked numbers belong to inactive results. Activity calls are given as the source filed them. The calls were made as follows: active = growth percent below 10; inactive = the rest.

The molecules below were run on HL-60(TB) leukemia (assay: NCI-60 one-dose screen, 48 h (100 = growth as untreated, 0 = no growth, -100 = all killed)). Conditions: 10 µM unless noted.

Compared with `Fc1ccc(/C=C/c2cc(/C=C/c3ccc(F)cc3)n(-c3cc(F)cc(F)c3)n2)cc1`, `CC(=O)N1N=C(c2ccc(Cl)cc2)CC1c1c(C)nn(-c2ccccc2)c1N(C)Cc1ccccc1` (stereo not given) is higher in growth: 78.9% for the first, 82.4% for the second.

Compared with `C#CCCCCCCC[C@@H]1OC(=O)[C@H]([C@@H](C)CC)NC(=O)[C@H]([C@@H](C)CC)NC(=O)CC(=O)[C@@H]1C`, `COc1cc2c3c(n(CCCCNCCCn4c5c(c6cc(OC)c(OC)cc6c4=O)C(=O)c4cc6c(cc4-5)OCO6)c(=O)c2cc1OC)-c1cc2c(cc1C3=O)OCO2` is lower in growth: 103% for the first, 93.7% for the second.

Going from `FC(F)(F)c1cc(NC2=NCCN=C(Nc3cc(C(F)(F)F)cc(C(F)(F)F)c3)SS2)cc(C(F)(F)F)c1` to `O=C(Nc1cc([N+](=O)[O-])c2[nH]c(=O)c3ccccc3c2c1)C(F)(F)F`, the growth rises from 52.9% to 94.4%.

First: C#CCOc1cc(/C=N/Nc2nc(-c3ccc(OC)cc3)cs2)ccc1O
Second: COc1ccc(/C=C2\Oc3cc(OCCCCN4CCCC4)ccc3C2=O)cc1
The growth of the first is higher: 97.6% for the first, 92.1% for the second.

Going from `COC(c1ccccc1)C(Br)C(=O)c1ccccc1` (stereo not given) to `O=C(Cc1ccc(F)cc1)c1ccccc1`, the growth rises from 79.1% to 108%.

Compared with `O=C1N=c2cc3c(cc2=C/C1=C/c1sc(=S)n(CCc2ccc(O)cc2)c1O)OCCO3`, `Cc1c(O)c(O)cc2c3c(oc12)CC(c1ccc2c(c1)OCO2)CC3=O` (stereo not given) is higher in growth: 48.1% for the first, 73.7% for the second.

Compared with `Cc1cc2c(-c3nc4ccccn4c3Nc3cccc4ccccc34)c(O)c(O)cc2c(O)c1-c1c(C)cc2c(-c3nc4ccccn4c3Nc3cccc4ccccc34)c(O)c(O)cc2c1O`, `COc1cc(CN(c2ccc(Cl)cc2)C2OC(=O)c3ccccc32)cc(OC)c1OC` (stereo not given) is lower in growth: 28.6% for the first, 21.7% for the second.

First: COc1cc2c(c(OC)c1OC)CCC(c1cccc(C(=O)Nc3ccc(Br)cc3)c1)O2 (stereo not given)
Second: COc1ccc(C(=O)C(CN(C)C)c2ccc(OC)cc2)cc1 (stereo not given)
The growth of the first is higher: 73.1% for the first, 36% for the second.

First: COc1cc(-c2ccc(NC(=O)NC3CC3)c(OC)c2)ccc1NC(=O)NC1CC1
Second: CCOc1ccc(C(CN2CCOCC2)C(C)=O)cc1OC (stereo not given)
The growth of the first is lower: 43.6% for the first, 84.7% for the second.

Going from `O=C1OC2C(I)C3CC2C1C3c1ccccc1` (stereo not given) to `Nc1cc2nc3ccccc3oc-2cc1=O`, the growth falls from 85.7% to 16.2%.

First: O=c1[nH]ccc2nc(N3CCC(O)CC3)nc(Nc3ccc(N4CCOCC4)cc3)c12
Second: O=C(NCCCN1CCC(N2CCCCC2)CC1)C1=Cc2cc(Br)ccc2OC1
The growth of the first is lower: 18.9% for the first, 36.3% for the second.

First: CS(=O)(=O)c1ccc(-c2[nH]c3ccc(F)cc3c2/C=N/O)cc1
Second: CCCCc1oc2ccccc2c1C(=O)c1ccc(O)cc1
The growth of the first is higher: 101% for the first, 68% for the second.

Compared with `Cc1cc(O[C@@H]2O[C@@H](C)[C@H](O)[C@@H](O)[C@H]2O)c2c3c(c(O[C@@H]4O[C@@H](C)[C@H](O)[C@@H](O)[C@H]4O)cc2c1)C(=O)c1c(O)cccc1C3=O`, `N#C/C(=C/c1c(O)ccc2ccccc12)C(N)=O` is higher in growth: 64.9% for the first, 103% for the second.

Going from `S=C1SCN(Cc2ccccc2)CN1Cc1ccccc1` to `Cc1ccc(N=Nc2ccccc2)cc1`, the growth rises from 16.5% to 85.8%.

Going from `CCOC(=O)c1ccc(C(=N)N)cc1` to `Cc1c(Cn2cc(COc3ccc(Br)cc3)nn2)c(C)c(Cn2cc(COc3ccc(Br)cc3)nn2)c(C)c1Cn1cc(COc2ccc(Br)cc2)nn1`, the growth falls from 103% to 89.8%.

With `C[C@H]1[C@H](C)CC[C@]2(C(=O)O)CC[C@]3(C)C(=CC[C@@H]4[C@@]5(C)C/C(=C/c6cccnc6)[C@H](O)C(C)(C)[C@@H]5CC[C@]43C)[C@H]12` the growth was -16.5% [100 µM] (active).
For `O=C(/C=C/c1cccnc1)/C=C/c1cccnc1`, the growth was -43.4% (active).
In the case of `CC(C)=CCc1cc(O)cc2c1OC(C=C(C)C)C1=C2C(=O)C2=C(C1=O)S(=O)(=O)CCN2` (stereo not given), the growth was -31.5% (active).
For `C[n+]1c2ccccc2c(Nc2ccc(N3CCCCC3)cc2)c2[nH]c3ccccc3c21`, the growth was -55.6% (active).
With `c1cn2cc(-c3ccc4ncn(C5CCCCC5)c4c3)nc(-c3ccc4c(c3)ncn4C3CCCCC3)c2n1` the growth was -42.2% (active).
`O=C(Nc1cccc(Oc2nnc(Cl)c3ccccc23)c1)Nc1ccc(Cl)c(C(F)(F)F)c1` was tested, and the growth was -16.7% (active).
With `COc1cc(NC(=O)c2cncnc2Nc2ccc3c(ccn3Cc3ccccn3)c2)cc(OC)c1` the growth was 4.49% (active).
For `Cc1cccc(Cc2cnc(NC(=O)CCc3ccc(C)o3)s2)c1`, the growth was -41.5% (active).
With `CCc1ccc2c(c1)N(CCO)C1=C(C(=O)OC1)C2c1cccc(Br)c1` (stereo not given) the growth was -9.76% (active).
With `Cc1nc(NC(=O)COc2cccc(/C=C3\COc4ccccc4C3=O)c2)sc1C` the growth was -61.4% (active).
